Active and inactive are the calls of the source. The calls were made as follows: active = hit-call score of the fitted dose curve at least 0.9, where 1 is the maximum; inactive = score below 0.9.
experiment: CCTE_Harrill_HTTr_Apoptosis_MCF7: CCTE's 6-hour Apoptosis Assessment for the High-Throughput Transcriptomics (HTTr) Platform, in MCF-7 cells cultured in DMEM + 10% fetal bovine serum, Harrill Lab (AID 2284011)
In short: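 MCF-7 cells in DMEM + 10% FBS exposed 6 h to chemicals over an eight-point dilution series. Caspase-3/7 activation imaged by high-content CellEvent Green staining; fitted bidirectionally versus DMSO.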

outcome, inactive:
O=C1c2cccc(O)c2C(=O)c2c(O)cc(CO)cc21, C1=Cc2ccccc2C1, CC1(C)O[C@@H]2C[C@H]3[C@@H]4C[C@H](F)C5=CC(=O)CC[C@]5(C)[C@H]4[C@@H](O)C[C@]3(C)[C@]2(C(=O)CO)O1, CC[C@H]1OC(=O)[C@H](C)[C@@H](O[C@H]2C[C@@](C)(OC)[C@@H](O)[C@H](C)O2)[C@H](C)[C@@H](O[C@@H]2O[C@H](C)C[C@H](N(C)C)[C@H]2O)[C@](C)(O)C[C@@H](C)C(=NOCOCCOC)[C@H](C)[C@@H](O)[C@]1(C)O, CCC(=O)Oc1ccc(/C(CC)=C(\CC)c2ccc(OC(=O)CC)cc2)cc1, CC(=O)[C@@]1(O)CC[C@H]2[C@@H]3C[C@H](C)C4=CC(=O)C=C[C@]4(C)[C@@]3(F)[C@@H](O)C[C@@]21C, Cc1cc(C)c(C)cc1C, C=C(C)[C@H]1CC=C(C)CC1, C1CN(SSN2CCOCC2)CCO1, CCN(Cc1cccc(S(=O)(=O)O)c1)c1ccc(C(=C2C=CC(=[N+](CC)Cc3cccc(S(=O)(=O)[O-])c3)C=C2)c2ccccc2)cc1, CCOC(=O)N1CCC(=C2c3ccc(Cl)cc3CCc3cccnc32)CC1, O=C(Nc1cccc(C(F)(F)F)c1)c1cc(Br)cc(Br)c1O, CC(=O)Nc1nnc(S(N)(=O)=O)s1, O=c1[nH]c(=O)c2[nH]c(=O)[nH]c2[nH]1, CC(=O)NS(=O)(=O)c1ccc(N)cc1

— PubChem BioAssay (EPA / NIEHS)
